Source: PubChem BioAssay (NMMLSC)
RGS7-Gao: human RGS7-Galphao interaction regulation; P09471; binding response (% of control), % at 10 µM; 220,000 compounds, 0.35% hits; Multiplexed bead flow cytometry, RGS7-Galphao binding; actives lie on both sides; in the data active means binding response below about 49% or above about 150%; inconclusive means no clear call, values can overlap the other calls; inactive means in between;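 further: fluorescent Galphao held in activated GDP-AlF4 state binding bead-coupled RGS7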
GSH bead fluor: compound fluoresces at 488/530 nm on GSH beads | fluorescence (KMESF) at 10 µM | AID 1776 | GSH beads flow cytometry, compound fluorescence 488/530 nm; hits give high values | 190,000 compounds, 0.25% hits; in the data active means fluorescence above about 89;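 further: glutathione beads carrying GST-tagged Bcl family fusion proteins plus one bare bead set; values are compound well signal with DMSO vehicle wells as background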
RGS8-Gao: modulates binding of RGS8 to human Galphao. P09471. multiplexed bead flow cytometry; actives lie on both sides. response (percent of control binding), % at 10 µM. 220,000 compounds, 0.34% hits; in the data active means response below about 60% or above about 140%; inactive means in between;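 further: Galphao activated as the GDP aluminium fluoride complex binding bead-coupled RGS8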
RGS16-Gao: regulators of human RGS16-Galphao interaction; O15492+P09471; bead-based flow cytometry RGS16-Galphao binding, fluorescence; actives lie on both sides; binding response (% of control), % at 10 µM; 220,000 compounds, 0.38% hits; AID 1441; call rule not given here;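 further: Galphao activated by GDP with aluminum fluoride before binding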
RGS4-Gao reg: modulates binding of RGS4 to human Galphao | Multiplexed bead flow cytometry; actives lie on both sides | binding response (% of control), % at 10 µM | 220,000 compounds, 0.33% hits; in the data active means binding response below about 49% or above about 150%; inactive means in between;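 further: fluorescent Galphao activated with aluminum fluoride binding bead-coupled RGS4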
Avidin fluor: avidin bead compound fluorescence profile | Avidin beads, compound fluorescence 488/530 nm, flow cytometry; hits give high values | 220,000 compounds, 0.38% hits | fluorescence (KMESF) at 10 µM | AID 1775; in the data active means fluorescence above about 47
Active calls of the source: *; ? = inconclusive; · = not tested or not shown; [ ] = another dose, or the depositor's remark. Shown are actives, neighbours in structure and some others; about 1.2% of the full set was active somewhere.

SMILES	RGS7-Gao	GSH bead fluor	RGS8-Gao	RGS16-Gao	RGS4-Gao reg	Avidin fluor
O=S(=O)(Nc1cccc(Cl)c1)c1ccc2oc(=S)[nH]c2c1	?	13	104	103	105	13
O=[N+]([O-])c1ccc(Cl)c(/C=N/Nc2nc(N3CCOCC3)nc(N3CCOCC3)n2)c1	92	61	83	21	104	354*
COc1ccc(OCCNS(=O)(=O)c2ccccc2)cc1	96	9	97	98	94	9
O=C(Nc1cccnc1)c1ccc(Cl)c(S(=O)(=O)N2CCc3ccccc32)c1	121	10	102	108	101	62*
Cc1ccc(-c2ccc(CCC(=O)O)n2Cc2ccco2)cc1	100	13	98	96	95	49*
CC[n+]1c(/C=C2/C=C(C)CC(C)(C)C2)sc2ccc(OC)cc21	163*[activator]	30	115	284	181*[activator]	95*
O=c1[nH]c(-c2ccccn2)nc2ccccc12	100	62	98	96	97	6
CCCN(CCC)C1CC(=O)N(Cc2ccccc2)C1=O (stereo unspecified)	113	19	103	104	103	58*
CSc1ccccc1NS(=O)(=O)c1ccccc1	104	21	103	104	102	48*
Cc1ccc(NC(=S)N/N=C/c2cccn2Cc2ccccc2F)cc1	?	·	102	102	106	·
C=CC(=O)NCCCc1cc(C(C)(C)C)c(O)c(C(C)(C)C)c1	106	9	99	102	102	13
Cc1ccccc1-c1nnn(CC(=O)Nc2cccc(S(N)(=O)=O)c2)n1	99	12	100	98	99	7
CCc1c(O)nc(SCC(=O)Nc2nc3ccccc3s2)n(C2CCCCC2)c1=O	?	·	95	98	95	6
CCc1ccc2c(c1)c1nc(C)sc1n2CC(=O)OC	102	26	102	105	104	51*
Cc1csc(N(C(=O)CCNC(=O)c2ccc([N+](=O)[O-])cc2)c2ccccc2)n1	104	8	102	105	100	18
COc1ccc(S(=O)(=O)NCc2ccc(C)cc2)cc1	94	263*	96	99	96	7
Cc1nn(Cc2cccc(C(=O)NCC(C)C)c2)c(C)c1Br	112	148*	102	96	116	6
COc1ccccc1NC(=S)N1CCn2cccc2C1c1cccnc1 (stereo unspecified)	102	16	103	101	99	11
O=C(O)CCN1CCc2ccccc2C1c1cccs1 (stereo unspecified)	98	72	100	100	100	11
Cc1cc(-c2csc(N)n2)c(C)n1-c1ccc(Cl)c(Cl)c1	106	9	102	81	99	6
CC(=O)N(CCC1(C(C)C)CCOC(C)(C)C1)C(C)c1cccs1 (stereo unspecified)	?	·	99	96	97	8
CN(C)C(=O)c1nc(C#N)c(N(C)C)o1	98	257*	97	98	97	7
COc1ccc(Nc2nc(N)c([N+](=O)[O-])c(NCc3ccccc3)n2)cc1	?	·	101	120	128	56*
Cc1c(/C=N\NC(=O)c2csc3ccccc23)cnn1C	127	23	102	106	110	54*
COc1ccc(N2C(=O)CSC23C(=O)Nc2ccccc23)cc1 (stereo unspecified)	101	100*	101	102	99	7
SMILES	RGS7-Gao	GSH bead fluor	RGS8-Gao	RGS16-Gao	RGS4-Gao reg	Avidin fluor
CCN1/C(=C/c2ccc3cc(C)ccc3[n+]2CC)Sc2cc(C)c(C)cc21	144	15	80	91	113	25
COc1ccc(C(CC(=O)Nc2nccs2)n2cccc2)cc1 (stereo unspecified)	107	12	102	101	105	49*
S=C1COC(c2ccccc2)N1c1ccccc1 (stereo unspecified)	92	142*	101	92	89	5
O=c1[nH]c(CN2CCOCC2)nc2ccccc12	93	13	95	99	94	19
Cn1c(=S)n(C)c2ccccc21	116	17	96	103	105	84*
CCOc1ccc(NC(=O)N(C2CCCC2)C2CCN(C(C)=O)CC2)cc1	101	18	102	101	103	7
C=CCn1c(=O)c2c(nc3n2CCS3)n(C)c1=O	107	12	99	106	105	7
O=C(CSc1nnc(CNc2ccccc2)o1)N1CCc2ccccc21	100	15	98	102	97	6
COc1cc(OC)c(-c2c3cc(O)c(=O)cc-3oc3cc(O)c(O)cc23)cc1OC	-3.2*	283*	32*	30	37*	-1
O=c1c2ccccc2nnn1CSc1ccccc1	101	12	106	107	105	21
Cc1cc(C(F)F)nn1CC(=O)NC1C(=O)N2C(C(=O)O)=C(CSc3nnnn3C)CSC12 (stereo unspecified)	132	64	97	101	113	58*
O=C(O)c1ccc2c(c1)C(=O)N(N1C(=O)c3ccccc3C1=O)C2=O	106	111*	99	116	101	24
